Shown is part of a subset that was picked to be rich in hits.
GIRK2 activator – Activators of human GIRK2-containing channels; HEK293 GIRK2/NPY4 cells, thallium flux fluorescence; 34,000 tested, under 10 active; activation (% efficacy), % for hits at 37.5 µM; P48051;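 active = primary screen hit, no activity in plain HEK293 cells, and in GIRK2-only cells above 5% efficacy rising with concentration; inactive = the rest, including fluorescent compounds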;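 note: efficacy is normalized control-subtracted fluorescence 15 s after thallium addition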
GluA2 TARP mod – modulates AMPAR-stargazin complexes. actives 3.5% (n = 40,000). HEK293 GluA2+stargazin, membrane potential dye (FDSS), glutamate EC50; hits were called plate by plate, in both directions. calls only at 30 µM. O88602+P19491. AID 1259245;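 active = any of four per-well response measures lying three or more SD from its plate-wide compound average, in either direction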
Target sequence (O88602 whole entry, looked up): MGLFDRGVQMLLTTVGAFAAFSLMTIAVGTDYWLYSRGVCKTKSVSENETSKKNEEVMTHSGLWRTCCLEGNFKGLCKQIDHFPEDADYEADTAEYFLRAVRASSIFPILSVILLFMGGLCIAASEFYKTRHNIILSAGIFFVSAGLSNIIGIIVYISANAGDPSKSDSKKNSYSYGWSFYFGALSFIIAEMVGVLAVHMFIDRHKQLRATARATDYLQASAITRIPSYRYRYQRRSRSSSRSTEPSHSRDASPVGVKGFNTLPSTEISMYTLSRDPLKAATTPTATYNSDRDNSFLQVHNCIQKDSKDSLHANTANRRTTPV
Target sequence (P19491 whole entry, looked up): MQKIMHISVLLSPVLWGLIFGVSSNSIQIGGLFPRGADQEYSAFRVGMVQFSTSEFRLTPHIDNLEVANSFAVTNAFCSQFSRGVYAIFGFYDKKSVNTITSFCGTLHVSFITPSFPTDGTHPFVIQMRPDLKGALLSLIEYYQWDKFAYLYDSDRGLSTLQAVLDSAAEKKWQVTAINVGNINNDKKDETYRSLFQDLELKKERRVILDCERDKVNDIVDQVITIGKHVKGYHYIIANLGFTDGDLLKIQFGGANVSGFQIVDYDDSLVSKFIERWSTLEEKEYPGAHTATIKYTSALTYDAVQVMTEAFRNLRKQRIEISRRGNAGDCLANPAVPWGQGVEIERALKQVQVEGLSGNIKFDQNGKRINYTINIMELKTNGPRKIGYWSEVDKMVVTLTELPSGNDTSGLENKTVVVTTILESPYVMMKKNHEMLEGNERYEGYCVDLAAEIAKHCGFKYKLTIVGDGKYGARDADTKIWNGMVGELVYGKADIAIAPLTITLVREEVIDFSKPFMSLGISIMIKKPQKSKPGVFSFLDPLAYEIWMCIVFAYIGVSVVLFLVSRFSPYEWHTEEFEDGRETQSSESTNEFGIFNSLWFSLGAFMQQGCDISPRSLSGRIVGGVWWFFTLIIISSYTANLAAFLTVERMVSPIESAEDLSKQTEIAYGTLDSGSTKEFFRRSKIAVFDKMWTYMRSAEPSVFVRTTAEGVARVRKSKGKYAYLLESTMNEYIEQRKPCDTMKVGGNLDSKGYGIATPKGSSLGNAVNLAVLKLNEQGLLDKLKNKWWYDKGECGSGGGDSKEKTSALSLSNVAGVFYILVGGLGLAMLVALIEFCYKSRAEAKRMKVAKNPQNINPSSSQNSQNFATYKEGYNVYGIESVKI
Numbers without * were called inactive; i = inactive; . = no result given; + = active, no number.

SMILES | GIRK2 activator | GluA2 TARP mod
CCCC(=O)NCCOc1ccc2nnc(-c3ccc(OC)c(OC)c3)n2n1 | i | +
COc1ccc(NC(=O)CSc2nnc(C)c3ccccc23)c(OC)c1 | i | i
O=C(CSc1c[nH]c2ccccc12)NCC1CCCO1 (stereo not drawn) | i | i
O=S(=O)(c1cccnc1)N1CCN(CCn2cccn2)CC1 | i | i
Cc1ccc(NC(=O)c2ccc(=O)n(Cc3ccccc3F)c2)cc1Cl | i | i
COc1ccc(S(=O)(=O)CCC(=O)Nc2ccc(S(N)(=O)=O)cc2)cc1 | i | i
O=C(NCC1(O)CCc2ccccc21)Nc1ccc(Cl)c(Cl)c1 (stereo not drawn) | i | +
CCOC(=O)c1ccccc1NC(=O)Cn1cc(-c2ccccc2)c2ncn(CCOC)c(=O)c21 | i | +
COc1ccc(F)cc1S(=O)(=O)NCC(O)c1ccc(C(F)(F)F)cc1 (stereo not drawn) | i | i
Cc1ccc(-c2nn(CCC(=O)N3CCN(Cc4ccccc4)CC3)c(=O)c3ccccc23)cc1 | . | i
Cc1cc(C)c(C)c(Cn2c(CCCO)nc3ccccc32)c1C | i | +
COc1ccc(CCNC(=O)C(=O)c2cn(CC(=O)N3CCOCC3)c3ccccc23)cc1 | . | +
CCOC(=O)c1sc2cccc(F)c2c1S(=O)(=O)Nc1cc(Cl)c(OC)cc1OC | . | +
COC(=O)c1ccc2c(=O)n(CCC(=O)N3CCOCC3)c(=S)[nH]c2c1 | i | +
Cc1cc(C)c(S(=O)(=O)N2CCN(S(=O)(=O)N3CCCC3)CC2)c(C)c1 | i | i
O=S(=O)(c1ccc(Cl)s1)N1CCCN(CCn2cccn2)CC1 | i | i
COc1ccc(S(=O)(=O)NCC(O)c2ccc(C(F)(F)F)cc2)cc1Cl (stereo not drawn) | . | +
COc1ccc2nc(-c3ccc(NS(=O)(=O)c4ccc(F)c(C)c4)cc3)cn2n1 | i | i
O=C1S/C(=C\c2ccc([N+](=O)[O-])cc2)C(=O)N1c1ccc(F)cc1 | i | i
Cc1ccc(C)c(N2CCN(c3ccc(S(=O)(=O)c4ccccc4)nn3)CC2)c1 | i | +
CCNc1cc(C)nc(NCCNC(C)=O)n1 | i | .
O=C(CC1SC(=O)N(CC(=O)c2ccccc2)C1=O)Nc1ccc(Br)cc1 (stereo not drawn) | i | i
CC1=NN(c2ccccc2)C(=O)C1C(=O)c1ccc(S(=O)(=O)N2CCCCC2)cc1 (stereo not drawn) | i | i
O=C(NCCCN1CCOCC1)C(=O)Nc1c2c(nn1-c1ccccc1)CS(=O)(=O)C2 | i | i
O=C(NCCc1ccccc1)NCC1CCN(C(=O)COc2ccccc2)CC1 | i | i
SMILES | GIRK2 activator | GluA2 TARP mod
CCOc1cccc2sc(NC(=O)c3cc(C)nn3CC)nc12 | . | +
O=C(Nc1ccc2ncsc2c1)c1cccc([N+](=O)[O-])c1 | i | +
CCSC1=NCCN1S(=O)(=O)c1ccc(Cl)cc1 | . | i
O=C(NCC1COC2(CCCCC2)O1)c1ccc(Br)o1 (stereo not drawn) | i | i
Cn1cccc1C(O)CNC(=O)Nc1cccc(C(F)(F)F)c1 (stereo not drawn) | i | i
O=C(COc1cccc2c1CCN(Cc1ccccc1)C2=O)NC1CCCCC1 | . | i
Cc1cc(C(=O)Nc2sc3c(c2C#N)CCN(Cc2ccccc2)C3)on1 | i | .
COc1ccc(C(=O)Nc2cc3c4c(c2)CC(=O)N4CCC3)cc1OC | i | i
CSc1ccccc1NC(=O)C(=O)Nc1ccc(C)c(C)c1 | i | i
COc1ccc(OC)c(S(=O)(=O)Nc2ccc(-c3cn4ccccc4n3)cc2)c1 | . | i
COc1cccc(C(CNC(=O)COc2ccccc2)N2CCOCC2)c1 (stereo not drawn) | i | +
CCOc1ccc2nc(N(Cc3ccncc3)C(=O)/C=C/c3cccc([N+](=O)[O-])c3)sc2c1 | i | i
CC1=C(C(=O)Nc2cc(C(F)(F)F)ccc2Cl)C(c2ccc(C)cc2)C2=C(CCCC2=O)N1 (stereo not drawn) | . | +
CCCOc1ccc(-n2nnc(C(=O)NCCc3ccccc3)c2C)cc1 | i | i
COc1ccc(-c2cc(CC(=O)N3CCc4ccccc4C3)no2)cc1OC | i | i
CN(C)C(CNS(=O)(=O)c1cc(Cl)ccc1Cl)c1cccn1C (stereo not drawn) | i | +
CCSc1ccccc1C(=O)N1CCN(c2ncnc3c2nnn3-c2ccc(OC)cc2)CC1 | . | +
CCc1ccc(Oc2cc(N3CCC(C(=O)NCc4ccccc4F)CC3)ncn2)cc1 | i | +
O=C(Nc1cc2ccccc2oc1=O)C1CCCN(c2cc(-n3cccn3)ncn2)C1 (stereo not drawn) | i | i
COc1ccc(S(=O)(=O)Nc2nc(C(=O)Nc3ccc(Cl)cc3)cs2)cc1 | i | i
CCc1nc2c(c(=O)c3ccccc3n2C)c(=O)n1CCc1ccccc1 | . | i
COc1cccc(NC(=O)c2ccc(-c3ccccc3Cl)o2)c1 | . | i
COc1cccc(C(=O)Nc2nnc(-c3cc(OC)c(OC)c(OC)c3)o2)c1 | . | +
COc1ccc(-c2nnc3ccc(OCCNC(=O)Nc4ccccc4C)nn23)cc1OC | i | +
COc1ccc(S(=O)(=O)NCC(c2cccn2C)N2CCN(C)CC2)cc1OC (stereo not drawn) | i | i
SMILES | GIRK2 activator | GluA2 TARP mod
COc1cc2nc(SCC(=O)Nc3ccccc3C)n3nc(C)nc3c2cc1OC | i | .
CSc1ccccc1CN1CCC(CNC(=O)/C=C/c2ccc3c(c2)OCO3)CC1 | i | i
Cn1nc2c3c(cccc3c1=O)-c1ccccc1-2 | . | +
CCOC(=O)N1CCc2nc(NC(=O)Cc3ccc(OCC)cc3)sc2C1 | i | i
O=C(Nc1cccc([N+](=O)[O-])c1)c1ccc(=O)n(Cc2cccc([N+](=O)[O-])c2)c1 | i | i
Cc1cc(NC(=O)c2c(F)cccc2F)n(-c2nc3c(cnn3-c3cccc(Cl)c3)c(=O)[nH]2)n1 | i | i
COc1ccccc1Cc1noc(C2CN(C(=O)Nc3ccccc3C(F)(F)F)C2)n1 | i | .
CSc1ccc(C(=O)Nc2nnc(-c3cccs3)o2)cc1 | . | i
O=C(c1ccccc1Oc1ccccc1)N1CCC(c2cccs2)CC1 | i | i
CCCc1cc(NCCCN2CCOCC2)n2ncc(-c3ccccc3)c2n1 | i | i

From PubChem
